# Hit rate of the full screen: of about 310,000 compounds, about 14,000 (4.5%) showed an effect of 50% or more. Effects have a minus sign here. For the sample, strong results were picked, then their nearest neighbours and some compounds at random.
# Molecular target: human ether-à-go-go-related gene (hERG) potassium channel (human, UniProt Q12809)
# Assay: primary screen, population patch clamp on CHO cells stably expressing hERG; higher = less effect of the substance
# 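Further: peak tail current of the secondary pulse compared with the same well before compound.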
# Chain of human ether-à-go-go-related gene (hERG) potassium channel (Q12809 whole entry, looked up): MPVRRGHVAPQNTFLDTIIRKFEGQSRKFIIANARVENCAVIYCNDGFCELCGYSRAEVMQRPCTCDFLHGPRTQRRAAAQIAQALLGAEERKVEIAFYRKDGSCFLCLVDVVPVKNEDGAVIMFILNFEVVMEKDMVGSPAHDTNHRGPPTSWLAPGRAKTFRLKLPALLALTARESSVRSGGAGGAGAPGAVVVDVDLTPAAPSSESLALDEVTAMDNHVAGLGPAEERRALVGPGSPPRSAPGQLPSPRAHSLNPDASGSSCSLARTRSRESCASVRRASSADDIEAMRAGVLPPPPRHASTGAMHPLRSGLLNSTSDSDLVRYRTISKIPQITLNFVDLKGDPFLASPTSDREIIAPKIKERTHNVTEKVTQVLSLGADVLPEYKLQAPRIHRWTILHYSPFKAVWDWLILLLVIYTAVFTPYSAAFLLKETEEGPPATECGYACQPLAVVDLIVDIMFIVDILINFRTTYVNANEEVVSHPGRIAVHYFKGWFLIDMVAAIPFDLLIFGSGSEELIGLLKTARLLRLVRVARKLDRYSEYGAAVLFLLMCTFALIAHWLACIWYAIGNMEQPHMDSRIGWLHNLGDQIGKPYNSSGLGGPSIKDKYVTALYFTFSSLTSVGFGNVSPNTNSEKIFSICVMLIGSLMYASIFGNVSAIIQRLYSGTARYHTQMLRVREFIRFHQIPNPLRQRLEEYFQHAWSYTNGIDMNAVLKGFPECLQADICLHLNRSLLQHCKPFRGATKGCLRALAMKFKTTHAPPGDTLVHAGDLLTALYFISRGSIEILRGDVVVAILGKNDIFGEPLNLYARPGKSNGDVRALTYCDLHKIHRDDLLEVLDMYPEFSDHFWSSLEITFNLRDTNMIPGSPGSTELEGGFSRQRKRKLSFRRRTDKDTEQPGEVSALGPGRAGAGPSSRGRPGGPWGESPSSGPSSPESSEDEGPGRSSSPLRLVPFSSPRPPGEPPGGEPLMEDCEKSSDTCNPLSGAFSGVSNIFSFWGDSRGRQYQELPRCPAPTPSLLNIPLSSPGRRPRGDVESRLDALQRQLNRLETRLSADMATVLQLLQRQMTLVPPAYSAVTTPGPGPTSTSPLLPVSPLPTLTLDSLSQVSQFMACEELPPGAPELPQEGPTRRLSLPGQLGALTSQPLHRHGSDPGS
row,Structure (SMILES),"hERG current change (%, negative = inhibition) at 10uM [%]"
1,O=C(OC(C(=O)NC1CCCC1)c1ccccc1F)c1ccco1 (stereo not shown),5.25
2,COc1ccc(C2CC(c3cccs3)=NN2C(=O)CSc2nnc(N)s2)cc1OC (stereo not shown),-4.6
3,O=C(CC1C(=O)CCCC1=O)c1ccccc1,25.1
4,Cc1cc(NC(=O)CSCc2ccc([N+](=O)[O-])cc2)no1,-1.21
5,CCN1CCN(CCCNC(=O)c2cc3sccc3n2CC)CC1,-40.8
6,COc1cc(OC)cc(C(=O)N(Cc2cc3cc(C)ccc3[nH]c2=O)C(C)C)c1,-7.49
7,COc1ccc(-c2cc(C(=O)N3CCCCCC3)no2)cc1OC,7.06
8,O=C(Cn1cnc(S(=O)(=O)N2CCCCC2)c1)NCc1ccco1,8.34
9,COc1cccc(CNCCc2cccc(F)c2)c1OC.O=C(O)C(=O)O,-5.22
10,O=C(N/N=C/c1ccoc1)c1cccc([N+](=O)[O-])c1,9.75
11,Cc1cccc(C(=O)NNC(=O)CCC(=O)Nc2cccc(Cl)c2C)c1,9.03
12,O=C(c1ccco1)N1CCN(c2ccnc3cc(Cl)ccc23)CC1,-71.5
13,CCOc1ccc(S(=O)(=O)Nc2ccc3c(c2)OCO3)cc1,-14.9
14,CCOC(=O)c1cnc2ccccc2c1NCc1ccco1,-56.9
15,COc1cccc(N2CCN(C(=O)c3nc4nc(C)cc(C)n4n3)CC2)c1,7.28
16,O=C(c1ccco1)N1CCN=C1SCc1cccc(F)c1,-6.98
17,CCCCC[C@H](O)/C=C/[C@@H]1[C@@H](C/C=C\CCCC(=O)O)[C@@H](O)C[C@H]1O.NC(CO)(CO)CO,9.22
18,COc1ccc(-c2ccc(SCC(=O)NC3CCCCC3)nn2)cc1OC,16.4
19,Nc1nc2c(Cl)ccc(Cl)c2s1,10.7
20,CCOC(=O)Cn1cnc2sc(C(=O)OC)c(C)c2c1=O,11.1
21,CN(Cc1ccccc1)C(=O)c1oc(=O)c2ccccc2c1-c1ccccc1,-13.1
22,CCCCCNc1nc(NCCCO)c(C#N)c2c1CN(C)CC2,-75.2

row,Structure (SMILES),"hERG current change (%, negative = inhibition) at 10uM [%]"
1,COc1ccc(C(CC(=O)O)NC(=O)COc2ccc(C)cc2)cc1OC (stereo not shown),15.2
2,Cc1cccc(NC(=O)CSCC(=O)N2CCN(c3cccc(C(F)(F)F)c3)CC2)c1,-21.8
3,Cc1cc(Cl)c(S(=O)(=O)Nc2ccccn2)cc1OCC(N)=O,-71.8
4,Cc1cc2c(cc1S(=O)(=O)CCC(=O)NC1CCCCC1C)OCC(=O)N2 (stereo not shown),-53
5,O=C1OC(c2ccc(Br)cc2)=N/C1=C\N1CC2CC(C1)c1cccc(=O)n1C2 (stereo not shown),-45.2
6,O=C(COc1ccc(F)cc1Cl)Nc1cc(S(=O)(=O)N2CCOCC2)ccc1N1CCCCC1,4.24
7,c1ccc(CNc2nc(NCc3ccco3)nc(N3CCOCC3)n2)cc1,-28.5
8,Cc1c(C)n(CC(O)CNCCO)c2ccccc12.O=C(O)C(=O)O (stereo not shown),5.33
9,CCNC(=S)N1CCC(C(=O)c2ccc(Cl)cc2)CC1,-16.8
10,O=C1c2ccccc2NC(c2ccc(F)cc2)N1Cc1ccccc1 (stereo not shown),-9.65
11,O=C(COC(=O)c1ccc([N+](=O)[O-])s1)Nc1ncc(C(F)(F)F)cc1Cl,-63
12,CCOC(=O)c1c(NC(NC(=O)C(C)C)C(Cl)(Cl)Cl)sc2c1CCC2 (stereo not shown),11
13,CCOCCCNC(=O)c1cc2c(-c3ccc(Cl)cc3)nn(C)c2s1,9.31
14,COc1ccc(C(=O)/C=C/Nc2cc(C)on2)cc1,3.9
15,CCN(CC)C(=O)C1CCCN(c2ccc([N+](=O)[O-])cc2[N+](=O)[O-])C1 (stereo not shown),-38.3
16,CCc1ccccc1Nc1nc(-c2cccnc2)cs1,-3.32
17,COc1cccc(OC)c1CN1CCCC(C(=O)c2ccccc2SC)C1 (stereo not shown),-72.6
18,CCCOc1cccc(C(=O)NC(=S)Nc2ccc(N3CCN(C)CC3)cc2)c1,1.67
19,CCNc1nc(CC)nc2c1oc1ccccc12.Cl,-11.5
20,CC(C)[C@@H](C(=O)NCc1ccco1)N1C(=O)N2CCc3c([nH]c4ccccc34)[C@@]2(C)C1=O,-15.6
21,CC(=O)Nc1ccc(N2CCN(Cc3ccccc3)CC2)cc1,-14.6
22,Cc1cccc(NC(=O)CSc2nc3nc(C)cc(C)c3c(=O)[nH]2)c1,4.65

row,Structure (SMILES),"hERG current change (%, negative = inhibition) at 10uM [%]"
1,COc1ccccc1C(CCNCc1ccccc1)c1ccc(OC(C)C)cc1 (stereo not shown),-59.3
2,COc1ccc(C2C(CN3CCOCC3)C(=O)N2c2ccccc2)cc1 (stereo not shown),9.52
3,COc1ccc(CC(=O)Nc2ccc(-c3ccc4nnc(C)n4n3)cc2)cc1OC,2.72
4,O=C(Oc1ccccc1)Oc1ccc2c(c1)oc(=O)c1ccccc12,16.9
5,CCc1c(C)nc2ncnn2c1N1CCC(C(=O)Nc2ccc(C)cc2)CC1,-55.9
6,CN(CCO)C(=O)c1cccc2c1-c1ccccc1C2=O,4.12
7,CCOc1ccc(N(CC(=O)NC2CCCC2)C(=O)CCC(=O)Nc2nc(C)cs2)cc1,-28.8
8,CCN(CC)S(=O)(=O)c1ccc(OC)c(NC(=O)c2cccc(C)c2[N+](=O)[O-])c1,-14.5
9,Cc1ccc(NC(=O)CSc2nnc(-c3cccnc3)n2-c2ccc(C)cc2)cc1,-21.4
10,CCOc1ccc(-n2cnnn2)cc1S(=O)(=O)N1CCCCC1,-10.1
11,CCn1c(CNC(=O)c2cccc(C)c2)nnc1SCC(=O)Nc1nnc(C)s1,15.4
12,COc1ccccc1/C=C1\SC(=O)N(CC(=O)NCCCn2ccnc2)C1=O,-3.76
13,Cc1c(CN2CCC(n3nccc3NC(=O)CCc3ccccc3)CC2)cnn1C,12.6
14,O=C(CNC(=O)c1ccco1)NCC(=O)OCc1cccc(Cl)c1,-13
15,CCOc1ccc(N(C)Cc2cc(=O)oc3ccc(OCC)cc23)cc1,-1.17
16,COc1cccc(-c2cc(C(=O)NCCCn3ccnc3)c3ccccc3n2)c1,-71.8
17,O=C(c1cc([N+](=O)[O-])cc([N+](=O)[O-])c1)N1CCN(C(=O)c2ccco2)CC1,-65.3
18,O=C(CC(c1ccccc1)c1cc(Br)ccc1O)NCCCN1CCOCC1 (stereo not shown),-31.3
19,CC1(C)CC(=O)CC2(C1)NCC(c1ccccc1)c1c2[nH]c2ccccc12.Cl (stereo not shown),-85.8
20,Cl.O=C(Nc1nnc(CCN2CCCCC2)s1)c1ccccc1,4.58
21,COc1ccc(C(=O)Nc2ccc3ccccc3n2)c(OC)c1OC,17.8
22,CCOC(=O)N1CCN(Cc2cn3ccccc3n2)CC1.O=C(O)C(=O)O,21.9

row,Structure (SMILES),"hERG current change (%, negative = inhibition) at 10uM [%]"
1,COc1cc(S(=O)(=O)N(Cc2cccnc2)Cc2cccc(OC)c2OC)ccc1-n1cnnn1,-46.5
2,CCN1CCN(Cc2oc(CO)cc(=O)c2O)CC1,-4.6
3,O[C@H]1c2ccccc2[C@H](Cc2cncs2)[C@@H]1Br,0.746
4,CCOC(=O)c1nc(C)nc(Sc2n[nH]c(-c3cc(Cl)cc(Cl)c3)n2)c1C,4.12
5,COc1ccc(COC(=O)C2CCN(C(=O)c3ccc(Cl)cc3)CC2)cc1F,-52.2
6,CCOc1ccc(C(=O)N2CCCC(c3nc(-c4ccc(C)o4)no3)C2)cc1 (stereo not shown),-60.2
7,Cc1ccc(-n2cnc3scc(-c4cccs4)c3c2=O)cc1,3.67
8,Cc1ccc(-c2csc(NC(=O)c3ccccc3Cl)c2C(=O)O)cc1,20.8
9,CN(CCC#N)C(=O)COC(=O)c1ccccc1OCc1ccccc1Cl,1.72
10,CCN1CCC(NCCc2ccc(F)cc2)CC1,-0.893
11,CCN(CC)CCCn1c(=S)[nH]c2cc(OC)c(OC)cc2c1=O,-2.6
12,O=c1nc2ccccc2c2n1CC(CN1CCN(c3ccc(F)cc3)CC1)N2 (stereo not shown),-68.6
13,Cn1cnnc1SC(C(=O)Nc1cc(Cl)cc(Cl)c1)c1ccccc1 (stereo not shown),20.9
14,CC(C)c1ccc(NC(=O)CSc2ncccc2C(=O)Oc2cccc([N+](=O)[O-])c2)cc1,8.39
15,COc1ccc(CCn2c(O)c(C=Nc3ccccc3F)c(=O)[nH]c2=O)cc1OC,20.3
16,c1ccc(-c2csc3nnc(SCc4ccc5c(c4)OCCO5)n23)cc1,-3.29
17,CCN1CCN(c2nc(N)c([N+](=O)[O-])c(Nc3cccc(C)c3)n2)CC1,-45
18,Cn1nccc1C(=O)N1CCc2c([nH]c3ccccc23)C1c1ccc(F)cc1 (stereo not shown),-19.4
19,COc1ccc(OC)c(NC(=O)NNC(=O)c2cc3occc3[nH]2)c1,14.3
